Results on 8 compounds are retold here after PubChem BioAssay (NCI).

Experiment in all cases: NCI-60 one-dose screen, 48 h (100 = growth as untreated, 0 = no growth, -100 = all killed)
Holding throughout (settings): 10 µM unless noted

The test system of test [1] is HCT-15 colon.
Test [2] has as its system HT29 colon.
Test [3] deals with SNB-75 CNS.
Test [4] concerns U251 CNS.
Test [5] deals with PC-3 prostate.
Test [6] relates to SK-MEL-5 melanoma.
For test [7], the system named is UACC-62 melanoma.
Test [8] concerns LOX IMVI melanoma.
Test [9] relates to SK-MEL-28 melanoma.
For test [10], the system named is SK-MEL-2 melanoma.
The subject of test [11] is EKVX NSCLC.
Test [12] has as its system SN12C renal.
Test [13] deals with UO-31 renal.
The subject of test [14] is TK-10 renal.
Test [15] concerns ACHN renal.
The subject of test [16] is CAKI-1 renal.
For test [17], the system named is A498 renal.
The subject of test [18] is CCRF-CEM leukemia.
For test [19], the system named is MOLT-4 leukemia.

This is part of a sample that, as a whole, favours compounds with a hit. Of some 83,000 tested, about 20% had one in any assay.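 The endpoint reported here, percent growth, reads 100 for growth as untreated, 0 for no net growth and -100 for all cells dead.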 Activity calls are given as the source filed them. Rule for the calls: active = growth percent below 10; inactive = the rest.

In the case of `COc1ccc(C(=O)c2cc3c(N)c(C(=O)Nc4cccc(Br)c4C)sc3nc2C)cc1`, the growth in [1] was 14.2% (inactive); in test [2], -1.07% (active); in test [3], -16.9% (active); in [4] it was 10.7% (inactive); in test [5] it was 21% (inactive); in test [6], -36.2% (active). Also, the growth in [7] was 38% (inactive); in test [8] it was 19% (inactive); in test [9], 62.1% (inactive); in test [10], 17.6% (inactive); in [11] it was 38.3% (inactive); in test [12], 19.2% (inactive). The growth in test [13] is 21% (inactive); in [14] it was 54.3% (inactive); in test [15] it was 24% (inactive); in [16], 15.2% (inactive); in [17], -13.2% (active); in test [18], 9.3% (active). Moreover, the growth in test [19] is 10.2% (inactive).
For `COc1c(Cl)cc(Cl)c2ccc(C=C3C(=O)NC(=S)NC3=O)nc12`, the growth was 103% (inactive) in test [1]; 109% (inactive) in test [2]; 95% (inactive) in [3]; 105% (inactive) in test [4]; 105% (inactive) in test [5]; 101% (inactive) in [6]. Also, the growth in test [7] is 105% (inactive); in test [8] it was 101% (inactive); in test [9] it was 103% (inactive); in test [10] it was 105% (inactive); in [11] it was 104% (inactive); in test [12] it was 100% (inactive). Moreover, the growth in test [13] was 93.2% (inactive); in test [14], 107% (inactive); in test [15] it was 101% (inactive); in test [16], 91.7% (inactive); in test [17], 93.8% (inactive); in test [18], 105% (inactive). In addition, the growth in [19] was 105% (inactive).
With `CCCCCCC/C=C/[C@H]1O[C@]2(O)C(=O)C=C3C[C@@H](O[C@@H]4O[C@H](CO)[C@@H](O)C(O)[C@@H]4O)C[C@@H]3[C@H]2C=C1C` (some centres undefined), the growth in test [1] is -25% (active); in [2] it was -12.2% (active); in test [3], 48.4% (inactive); in [4] it was -60.5% (active); in [6], 6.77% (active); in test [7] it was -52.4% (active). Besides, the growth in [8] is -76.1% (active); in [9] it was -26% (active); in test [10], -28.5% (active); in test [11] it was 72.4% (inactive); in test [12], 1.69% (active); in test [13], -88.1% (active). Further, the growth in [14] was 4.93% (active); in [15] it was -4.43% (active); in test [17], 71.2% (inactive); in test [18] it was 9.27% (active); in [19] it was -6.66% (active).
On to `CN1CCN(C(=O)[C@]2(C)CC[C@]3(C)CC[C@]4(C)C(=CC(=O)[C@@H]5[C@@]6(C)CCC(=O)NC(C)(C)[C@@H]6CC[C@]54C)[C@@H]3C2)CC1`, for which the growth was 94.6% (inactive) in test [1]; 86.9% (inactive) in [2]; 73.7% (inactive) in test [3]; 86.7% (inactive) in test [4]; 88.8% (inactive) in [5]; 88.8% (inactive) in test [6]. Also, the growth in [7] was 97.3% (inactive); in test [8], 84.6% (inactive); in [9], 101% (inactive); in [10], 100% (inactive); in [11], 93.9% (inactive); in test [13], 71.8% (inactive). Also, the growth in test [14] was 105% (inactive); in test [15] it was 108% (inactive); in test [16], 95.8% (inactive); in test [17], 102% (inactive); in [18], 93.2% (inactive); in [19] it was 85.6% (inactive).
As for `O=C(N/N=C/c1cccc(O)c1)c1ccccc1Nc1cccc(C(F)(F)F)c1`, the growth in test [1] was 72.2% (inactive); in test [2], 106% (inactive); in test [3], 79.7% (inactive); in test [4] it was 82.4% (inactive); in test [5] it was 81.9% (inactive); in [6], 82.5% (inactive). The growth in test [8] was 66.7% (inactive); in test [9] it was 96.6% (inactive); in [10], 111% (inactive); in test [11], 69.9% (inactive); in test [12], 93.5% (inactive); in test [13] it was 58% (inactive). For the same compound, the growth is 97.5% (inactive) in test [14]; 95.4% (inactive) in [15]; 36.9% (inactive) in test [16]; 92.3% (inactive) in test [17]; 3.83% (active) in test [18].
For the compound `C/C(=C(/c1ccccc1)c1ccc(OCC(O)CN2CCOCC2)cc1)c1ccccc1` (centres undefined), the growth in test [1] is 53.8% (inactive); in test [2], 13.1% (inactive); in [3], 91.4% (inactive); in test [4], 81.1% (inactive); in test [5] it was 71.8% (inactive); in test [6], 87.1% (inactive). Further, the growth in test [8] is 87.9% (inactive); in test [9], 90% (inactive); in test [10], 98.9% (inactive); in test [11], 96.6% (inactive); in test [12], 88.3% (inactive); in test [13] it was 73.7% (inactive). The growth was 94.3% (inactive) in [14]; 98.8% (inactive) in [15]; 80.1% (inactive) in test [16]; 91.6% (inactive) in [17]; 80.4% (inactive) in test [18]; 61.5% (inactive) in test [19].
Consider `COc1ccccc1C(C[N+](=O)[O-])c1c(-c2ccccc2)[nH]c2cc(C)ccc12` (centres undefined), for which the growth in test [1] was 44% (inactive); in [2] it was 35.8% (inactive); in [3], 42.7% (inactive); in test [4] it was 83.9% (inactive); in [5] it was 69.5% (inactive); in test [6] it was 74.9% (inactive). Besides, the growth in [7] is 43.8% (inactive); in test [8], 70.1% (inactive); in [9] it was 78.9% (inactive); in test [10], 62.8% (inactive); in test [11] it was 71.7% (inactive); in test [12], 77.9% (inactive). The growth in [13] is 57.2% (inactive); in test [14], 118% (inactive); in [15] it was 73.4% (inactive); in test [16] it was 38.1% (inactive); in test [18], 54.4% (inactive); in [19], 53% (inactive).
`O=C(NCCc1ccccn1)OCc1nc2nc(Cl)nc(N3CCOCC3)c2[nH]1`: the growth in [1] is -27.2% (active); in test [2], -28.9% (active); in test [3], 2.59% (active); in test [4] it was 16.3% (inactive); in test [5] it was 22.7% (inactive); in test [6] it was -10.8% (active). Moreover, the growth was 24.6% (inactive) in test [7]; -49.9% (active) in test [8]; 41.9% (inactive) in test [9]; -16% (active) in test [10]; 72.4% (inactive) in test [11]; 31.8% (inactive) in test [13]. Besides, the growth in test [14] was -29.4% (active); in test [15] it was -94.9% (active); in [16] it was 7.47% (active); in [17], -9.02% (active); in test [18] it was 0.909% (active); in test [19], 4.05% (active).
